Here are results for 9 molecules from PubChem BioAssay (NCI).

Compounds without any hit were thinned out: in the full panel of roughly 79,000, 15% have a hit. A number with no mark means an inactive call. Calls of active or inactive are those of the source. Cut-off read from the data, not from the text of the source: active = growth inhibition above about 70%; inactive = the rest.

The nature of assay [1]: NCI Yeast Anticancer Drug Screen. Data for the rad50 strain (AID 155).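 Note: 0% = growth of vehicle-only cultures of the same strain.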 The note with it: S. cerevisiae rad50 strain growth inhibition, stronger effect = higher value. Summed up: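 Genetically altered yeast (DNA repair pathway); compound treatment; growth inhibition vs vehicle ctrl.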
Assay [2] is described as follows: NCI Yeast Anticancer Drug Screen. Data for the mec2-1 strain (AID 157). The note with it: S. cerevisiae mec2-1 strain, stronger effect = higher value. A digest of the protocol: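 Test agents were screened against the mec2-1 yeast strain, with defined DNA repair or cell cycle alteration. Growth was scored as inhibition against vehicle-only controls.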
The nature of assay [3]: NCI Yeast Anticancer Drug Screen. Data for the sgs1 mgt1 strain (AID 161).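 Note: 0% = growth of cultures given vehicle only.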 The note with it: S. cerevisiae sgs1 mgt1 strain, stronger effect = higher value. A digest of the protocol: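 Read-out: growth inhibition vs vehicle controls. Cells: mutant yeast strain deficient in DNA damage repair.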
Assay [4] can be described thus: NCI Yeast Anticancer Drug Screen. Data for the cln2 rad14 strain (AID 165).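 Note: 0% = growth equal to vehicle treated cultures.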 The conditions noted are these: S. cerevisiae cln2 rad14 strain, stronger effect = higher value. Summed up: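 Growth of compound-exposed yeast (cln2 rad14 genotype) measured and expressed as inhibition relative to vehicle.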
Assay [5] is described as follows: NCI Yeast Anticancer Drug Screen. Data for the bub3 strain (AID 167). The conditions noted are these: S. cerevisiae bub3 mutant strain, stronger effect = higher value. A digest of the protocol:
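Yeast carrying a defined mutation is treated with each compound, and growth is compared with that of vehicle-exposed cells to give inhibition.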

Assay [6] is described as follows: NCI Yeast Anticancer Drug Screen. Data for the mlh1 rad18 strain (AID 175). The note with it: S. cerevisiae mlh1 rad18 strain growth inhibition, stronger effect = higher value. A digest of the protocol:
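In this whole-cell yeast screen, a strain with altered DNA damage repair is challenged with compound, and its growth is measured against matched vehicle-treated controls.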

[7] abbreviates: at 5.0 µM (retest, dose inferred, filed as 0.5).
[8] abbreviates: at 50.0 µM (retest, dose inferred, filed as 5.0).

In the case of `CCOC(=O)N1C2C=CC(=O)C(C=C2)N1C(=O)OCC` (configuration not stated), the growth inhibition is -1% in assay [1] (setting [7]); 43% in assay [1] (setting [8]); 72.8% (active) in assay [1] (at 50.0 µM); -9% in assay [2] (setting [7]); 61% in assay [2] (setting [8]); 85.5% (active) in assay [2] (at 50.0 µM). Also, the growth inhibition in assay [3] (setting [7]) was 1%; in assay [3] (setting [8]) it was 73% (active); in assay [3] (at 50.0 µM), 85.1% (active); in assay [4] (setting [7]), 7%; in assay [4] (setting [8]), 30%; in assay [4] (at 50.0 µM), 67.8%. Moreover, the growth inhibition was 1% in assay [5] (setting [7]); 61% in assay [5] (setting [8]); 86.7% (active) in assay [5] (at 50.0 µM); 18% in assay [6] (setting [7]); 85% (active) in assay [6] (setting [8]); 94.3% (active) in assay [6] (at 50.0 µM).
Turning to `CCOC(=O)Nc1nc2ccc(SC#N)cc2s1`, the growth inhibition in assay [1] (setting [7]) is 8%; in assay [1] (setting [8]) it was 85% (active); in assay [1] (at 50.0 µM), 92.9% (active); in assay [2] (setting [7]), 1%; in assay [2] (setting [8]), 81% (active); in assay [2] (at 50.0 µM) it was 64.8%. In addition, the growth inhibition was 9% in assay [3] (setting [7]); 96% (active) in assay [3] (setting [8]); 79.8% (active) in assay [3] (at 50.0 µM); 6% in assay [4] (setting [7]); 88% (active) in assay [4] (setting [8]); 57.5% in assay [4] (at 50.0 µM). The growth inhibition in assay [5] (setting [7]) is 23%; in assay [5] (setting [8]), 93% (active); in assay [5] (at 50.0 µM), 88.2% (active); in assay [6] (setting [7]), 9%; in assay [6] (setting [8]), 94% (active); in assay [6] (at 50.0 µM) it was 50.5%.
Regarding `Cc1ccc(N=C2SC(=S)N(CCC[N+](C)(C)C)C2=Nc2ccc(C)cc2)cc1`, the growth inhibition is -5% in assay [1] (setting [7]); 99% (active) in assay [1] (setting [8]); 99.2% (active) in assay [1] (at 50.0 µM); -18% in assay [2] (setting [7]); 100% (active) in assay [2] (setting [8]); 99.5% (active) in assay [2] (at 50.0 µM). Besides, the growth inhibition is -10% in assay [3] (setting [7]); 99% (active) in assay [3] (setting [8]); 99.5% (active) in assay [3] (at 50.0 µM); 12% in assay [4] (setting [7]); 99% (active) in assay [4] (setting [8]); 99.5% (active) in assay [4] (at 50.0 µM). Besides, the growth inhibition was -4% in assay [5] (setting [7]); 99% (active) in assay [5] (setting [8]); 99.4% (active) in assay [5] (at 50.0 µM); 3% in assay [6] (setting [7]); 100% (active) in assay [6] (setting [8]); 99.4% (active) in assay [6] (at 50.0 µM).
Consider `O=c1[nH]c2c([N+](=O)[O-])cc(Cl)cc2nc1/C=C(\O)c1ccc(Cl)cc1`, for which the growth inhibition is -16% in assay [1] (setting [7]); 91% (active) in assay [1] (setting [8]); 96.8% (active) in assay [1] (at 50.0 µM); 20% in assay [2] (setting [7]); 87% (active) in assay [2] (setting [8]); 95.3% (active) in assay [2] (at 50.0 µM). The growth inhibition is -3% in assay [3] (setting [7]); 78% (active) in assay [3] (setting [8]); 95.3% (active) in assay [3] (at 50.0 µM); -27% in assay [4] (setting [7]); 83% (active) in assay [4] (setting [8]); 65% in assay [4] (at 50.0 µM). The growth inhibition was 17% in assay [5] (setting [7]); 87% (active) in assay [5] (setting [8]); 89.8% (active) in assay [5] (at 50.0 µM); 13% in assay [6] (setting [7]); 95% (active) in assay [6] (setting [8]); 97.2% (active) in assay [6] (at 50.0 µM).
For the molecule `CSc1cc2c(cc1N)Cc1ccccc1-2`, the growth inhibition is 3% in assay [1] (setting [7]); 71% (active) in assay [1] (setting [8]); 85.4% (active) in assay [1] (at 50.0 µM); 8% in assay [2] (setting [7]); 88% (active) in assay [2] (setting [8]); 90.8% (active) in assay [2] (at 50.0 µM). Besides, the growth inhibition in assay [3] (setting [7]) was 3%; in assay [3] (setting [8]) it was 30%; in assay [3] (at 50.0 µM), 97% (active); in assay [4] (setting [7]) it was 1%; in assay [4] (setting [8]), 50%; in assay [4] (at 50.0 µM) it was 88.7% (active). In addition, the growth inhibition in assay [5] (setting [7]) is -1%; in assay [5] (setting [8]) it was 91% (active); in assay [5] (at 50.0 µM) it was 97.3% (active); in assay [6] (setting [7]), 6%; in assay [6] (setting [8]), 89% (active); in assay [6] (at 50.0 µM), 97.3% (active).
`Cc1ccc(N2C(=O)CSC2=S)cc1Br`: the growth inhibition in assay [1] (setting [7]) was 7%; in assay [1] (setting [8]), 46%; in assay [1] (at 50.0 µM), 95.1% (active); in assay [2] (setting [7]), 3%; in assay [2] (setting [8]) it was 11%; in assay [2] (at 50.0 µM), 93% (active). Moreover, the growth inhibition in assay [3] (setting [7]) was 4%; in assay [3] (setting [8]) it was 49%; in assay [3] (at 50.0 µM) it was 94.9% (active); in assay [4] (setting [7]) it was -1%; in assay [4] (setting [8]), -11%; in assay [4] (at 50.0 µM), 31.9%. Also, the growth inhibition in assay [5] (setting [7]) is -2%; in assay [5] (setting [8]), 24%; in assay [5] (at 50.0 µM), 77.5% (active); in assay [6] (setting [7]), 3%; in assay [6] (setting [8]) it was 64%; in assay [6] (at 50.0 µM), 95.2% (active).
Regarding `CCCCCCCCCCCCCCCC1(OC)C[N+](C)(C)CCO1` (configuration not stated), the growth inhibition in assay [1] (setting [7]) was 99% (active); in assay [1] (setting [8]), 99% (active); in assay [1] (at 50.0 µM) it was 99.5% (active); in assay [2] (setting [7]), 100% (active); in assay [2] (setting [8]) it was 100% (active); in assay [2] (at 50.0 µM) it was 99.7% (active). For the same molecule, the growth inhibition in assay [3] (setting [7]) is 99% (active); in assay [3] (setting [8]), 100% (active); in assay [3] (at 50.0 µM), 99.7% (active); in assay [4] (setting [7]), 100% (active); in assay [4] (setting [8]) it was 100% (active); in assay [4] (at 50.0 µM), 99.5% (active). In addition, the growth inhibition in assay [5] (setting [7]) was 99% (active); in assay [5] (setting [8]) it was 99% (active); in assay [5] (at 50.0 µM), 99.7% (active); in assay [6] (setting [7]), 99% (active); in assay [6] (setting [8]), 100% (active); in assay [6] (at 50.0 µM), 99.7% (active).
On to `CCCCCCCCC1(OCCCS(=O)(=O)O)COc2ccccc2OCCOCCOc2ccccc2OC1`, for which the growth inhibition was -13% in assay [1] (setting [7]); 87% (active) in assay [1] (setting [8]); 97.9% (active) in assay [1] (at 50.0 µM); -4% in assay [2] (setting [7]); 74% (active) in assay [2] (setting [8]); 87% (active) in assay [2] (at 50.0 µM). Also, the growth inhibition in assay [3] (setting [7]) is -6%; in assay [3] (setting [8]), 73% (active); in assay [3] (at 50.0 µM), 97.9% (active); in assay [4] (setting [7]) it was -4%; in assay [4] (setting [8]), 73% (active); in assay [4] (at 50.0 µM) it was 93.6% (active). Besides, the growth inhibition is -8% in assay [5] (setting [7]); 80% (active) in assay [5] (setting [8]); 96% (active) in assay [5] (at 50.0 µM); -7% in assay [6] (setting [7]); 87% (active) in assay [6] (setting [8]); 95.2% (active) in assay [6] (at 50.0 µM).
For the molecule `COc1ccc(-c2cc(C(=O)O)c3cccc(C(F)(F)F)c3n2)cc1`, the growth inhibition in assay [1] (setting [7]) was 15%; in assay [1] (setting [8]) it was 85% (active); in assay [1] (at 50.0 µM), 67.9%; in assay [2] (setting [7]), 4%; in assay [2] (setting [8]) it was 83% (active); in assay [2] (at 50.0 µM), 57.6%. For the same molecule, the growth inhibition is 0% in assay [3] (setting [7]); 92% (active) in assay [3] (setting [8]); 72.9% (active) in assay [3] (at 50.0 µM); 22% in assay [4] (setting [7]); 80% (active) in assay [4] (setting [8]); 64.5% in assay [4] (at 50.0 µM). The growth inhibition in assay [5] (setting [7]) is 12%; in assay [5] (setting [8]), 78% (active); in assay [5] (at 50.0 µM), 59%; in assay [6] (setting [7]), 17%; in assay [6] (setting [8]), 96% (active); in assay [6] (at 50.0 µM), 89.7% (active).
